Reference: PubChem BioAssay AID1159580 (chemical genetic matrix, 2015)
Out of some 5,500 compounds screened, about 2,000 (36%) were called active. Not shown: some 18% with an inconclusive outcome. Cut-off read from the data, not from the text of the source: active = normalized growth mostly below about 0.91 (no sharp cut-off); inconclusive = no clear call, values can overlap the other calls; inactive = mostly above about 0.92. The list shows a part of the results.

Assay: chemical genetic growth profiling, strain panel (AID 1159580);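 note: tested at 20 µM; growth read once vehicle control cultures reached saturation at 30 °C; 1 = growth at the plate median or of vehicle wells; lower values mean less growth of the strain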
Conditions: S. cerevisiae deletion strains, growth OD
[1] = locus YDL101C, strain DUN1, hits give low values
[2] = locus YHR030C, strain SLT2, hits give low values
[3] = locus YAL013W, strain DEP1, hits give low values
[4] = locus YBR229C, strain ROT2, hits give low values
[5] = locus YDL134C, strain PPH21, hits give low values
[6] = locus YDR150W, strain NUM1, hits give low values
[7] = locus YEL061C, strain CIN8, hits give low values
[8] = locus YGR078C, strain PAC10, hits give low values
[9] = locus YHR087W, strain rtc3, hits give low values
[10] = locus YJR043C, strain POL32, hits give low values
[11] = locus YJR075W, strain HOC1, hits give low values
[12] = locus YLR039C, strain RIC1, hits give low values
[13] = locus YLR058C, strain SHM2 (second series), hits give low values
[14] = locus YLR085C, strain ARP6, hits give low values
[15] = locus YLR262C, strain YPT6, hits give low values
[16] = locus YML094W, strain GIM5, hits give low values
[17] = locus YMR219W, strain ESC1, hits give low values
[18] = locus YMR263W, strain SAP30, hits give low values
[19] = locus YMR307W, strain GAS1, hits give low values
[20] = locus YNL128W, strain TEP1, hits give low values
[21] = locus YNL153C, strain GIM3, hits give low values
[22] = locus YNL298W, strain CLA4 (second series), hits give low values
[23] = locus YNL322C, strain KRE1, hits give low values
[24] = locus YNR030W, strain Alg12, hits give low values
[25] = locus YPL055C, strain LGE1, hits give low values
[26] = locus YPL241C, strain CIN2, hits give low values
[27] = locus YPR135W, strain CTF4, hits give low values

Measured: normalized growth

O=C(Nc1cccc2ccccc12)c1ccccc1O
active: locus YAR019C, strain CDC15, hits give low values 0.848 | locus YBL105C, strain PKC1, hits give low values 0.862 | locus YBR135W, strain CKS1, hits give low values 0.85 | locus YBR136W, strain MEC1, hits give low values 0.834 | locus YBR160W, strain CDC28, hits give low values 0.872 | locus YDL017W, strain CDC7, hits give low values 0.866 | locus YDL028C, strain MPS1, hits give low values 0.816 | locus YDL108W, strain KIN28, hits give low values 0.827 | locus YDL132W, strain cdc53, hits give low values 0.834 | locus YDL214C, strain PRR2, hits give low values 0.563 | locus YDR052C, strain DBF4, hits give low values 0.83 | locus YDR054C, strain cdc34, hits give low values 0.842 | locus YDR226W, strain ADK1, hits give low values 0.856 | locus YDR477W, strain SNF1, hits give low values 0.563 | locus YER123W, strain YCK3, hits give low values 0.432 | locus YER133W, strain GLC7, hits give low values 0.524 | locus YFL009W, strain cdc4, hits give low values 0.837 | locus YFL029C, strain CAK1, hits give low values 0.845 | locus YFR003C, strain YPI1, hits give low values 0.854 | locus YFR028C, strain CDC14, hits give low values 0.846 | locus YGR040W, strain KSS1, hits give low values 0.557 | locus YGR052W, strain FMP48, hits give low values 0.556 | locus YGR092W, strain DBF2, hits give low values 0.324 | [2] 0.505 | locus YHR079C, strain IRE1, hits give low values 0.405 | locus YHR082C, strain KSP1, hits give low values 0.576 | locus YIL147C, strain SLN1, hits give low values 0.831 | locus YJL095W, strain BCK1, hits give low values 0.488 | locus YJL157C, strain FAR1, hits give low values 0.492 | locus YJR016C, strain ILV3, hits give low values 0.852 | locus YJR066W, strain TOR1, hits give low values 0.479 | locus YKL048C, strain ELM1, hits give low values 0.768 | locus YKL067W, strain YNK1, hits give low values 0.555 | locus YKL101W, strain HSL1, hits give low values 0.585 | locus YKL193C, strain SDS22, hits give low values 0.843 | locus YKL203C, strain TOR2, hits give low values 0.572 | locus YLR113W, strain HOG1, hits give low values 0.327 | locus YLR133W, strain CKI1, hits give low values 0.595 | locus YLR403W, strain SFP1, hits give low values 0.552 | locus YML070W, strain DAK1, hits give low values 0.519 | locus YMR001C, strain CDC5, hits give low values 0.838 | locus YMR205C, strain PFK2 (second series), hits give low values 0.53 | locus YMR277W, strain FCP1, hits give low values 0.839 | locus YNL006W, strain LST8, hits give low values 0.858 | locus YNL020C, strain ARK1, hits give low values 0.529 | locus YNL161W, strain CBK1, hits give low values 0.864 | locus YNL183C, strain NPR1, hits give low values 0.443 | locus YNL207W, strain RIO2, hits give low values 0.834 | locus YNL222W, strain SSU72, hits give low values 0.847 | locus YNL307C, strain MCK1 (second series), hits give low values 0.571 | locus YOL078W, strain AVO1, hits give low values 0.847 | locus YOL136C, strain PFK27, hits give low values 0.533 | locus YOR061W, strain CKA2, hits give low values 0.608 | locus YOR119C, strain RIO1, hits give low values 0.549 | locus YOR231W, strain MKK1, hits give low values 0.426 | locus YOR329C, strain SCD5, hits give low values 0.857 | locus YPL031C, strain PHO85, hits give low values 0.526 | locus YPL153C, strain RAD53, hits give low values 0.52 | locus YPL204W, strain HRR25, hits give low values 0.52 | locus YPL209C, strain IPL1, hits give low values 0.86 | locus YPL256C, strain CLN2, hits give low values 0.547 | locus YPR025C, strain CCL1, hits give low values 0.855 | strain NNK1, hits give low values 0.87 | strain TSCII, hits give low values 0.833
inactive: [1] 0.93 | locus YFR019W, strain FAB1, hits give low values 0.781 | locus YHR205W, strain SCH9, hits give low values 0.687 | locus YJL128C, strain PBS2, hits give low values 0.823 | locus YJR066W, strain TOR1 (second series), hits give low values 0.645 | locus YPR106W, strain ISR1, hits give low values 0.896 | locus YPR111W, strain DBF20, hits give low values 0.884

O=C(Nc1ccccc1)Nc1ccc(C(F)(F)F)cc1Br
inactive: [3] 0.968 | [4] 0.985 | [1] 1.04 | [5] 0.967 | [6] 0.957 | [7] 0.981 | [8] 0.948 | [2] 0.749 | [9] 0.941 | locus YJL187C, strain SWE1, hits give low values 0.943 | [10] 0.926 | [11] 0.906 | [12] 0.843 | [13] 0.969 | [15] 0.948 | [16] 0.957 | [17] 0.99 | [18] 0.917 | [20] 0.957 | [21] 0.979 | [23] 0.995 | [24] 0.887 | [25] 0.842 | [26] 0.885 | [27] 0.878
active: [14] 0.728 | [19] 0.54 | [22] 0.799 | locus YOL006C, strain TOP1, hits give low values 0.722

CC(=O)Nc1ccc(C(F)(F)F)cc1Br
inactive: [3] 1 | [4] 1.01 | [1] 0.979 | [5] 0.98 | [6] 0.862 | [7] 0.967 | [8] 0.993 | [2] 0.896 | [9] 1.05 | [10] 0.932 | [11] 0.99 | [12] 1 | [13] 0.972 | [14] 0.933 | [15] 1 | [16] 0.996 | [17] 0.999 | [18] 0.965 | [19] 1.06 | [20] 0.964 | [21] 0.994 | [22] 0.957 | [23] 0.989 | [24] 0.993 | [25] 1.05 | [26] 1 | [27] 0.897
